# Data reported in the supplement of paper PMC8728848.
# Only a selection was taken, and the strongest signals are over-represented in it overall.
# B1: Epa1-NP (Candida glabrata), Q6VBJ0 (protein)
# chain: MILNPALFLNKCVCIYTTLILLLLTNGGYATSSNDISLASKDPTTFPLGCSPDITTPKKGLSMELYSYDFRKKGSYPCWDAAYLDPNYPRTGYKSHRLLAKVDGVTGNINFYYHATKGCTPQLGHLPASYNYPKPLTMTNFTMLLYGYFRPKVTGFHTFTISADDLLFVNFGAGNAFDCCRRDSSADHFGNYQAYAIWGSKTAKDELTVHLDAGVYYPIRLFYNNREYDGALSFTFKTESNENTVSDFSEYFFSLDDTEEGCPGLISYDSSCASVKTSKIIGIDYHTETPNENLVPITKTIYHLGIPCTGTTTTPLCGSGFYDPLANKCVTINTSSTSSVTKTTSHTTSKEVSFHSSISSQKTLIPKSIPSPYGPIKSQSIPTEMETSSEISSSEYAFSDVISTPSHSPYTKKHSSLNSSSYTSTVIHSLTSYSISQGIFSTSLSEQNITSKSSTDKFSTATSMSNNITQSSIIISQFSTNNENYTTTSMHTSSDKISTETLNNSISTTTSILFSNSSTILKNNTTIISSDKDTHYHPVNPTIVCSTNKTEIICASITQPSISNSNNHWSSSVLKFNSTTVRSTLPSSAGSNETSINVPFSSSTESNTSTSSTSTSNSKMVRSTLPSSAGSNETSISVPFSSSTESNTSTSSTSTSNSKMVRSTLPSSAGSNETSINVPFSSSTESNTSTSSTSTSNSKTVRSTPFSSAGIIMTSLSQRNNKSASSYASSNSKCYNTADSCRKVHSTPSYLLTSSYTSEGVDYDCSLVSTKLKINDTNCVNNKHTTKSCLKTSVTTTIPTLEIKTARKSSSNTIGLHSYPTSSPNKSISSAPIIGYISSFKTIKTASPSYQTSDLTTITTITSLNNPGSTAVENTHESNDKSRKTSSNDISSKHSVIKETKDAVESSNKSHQTNTLKCSSIIIASSSHNSYESLGGTTLTLTLSKVYSPQNNDTLPFLEISEVNPSRTVLPESSKMMQYLTSTEERNKTARNTIATNIVSISTFHFEGEGNAIRMGYTQLLLMLIGIIVMNIGT
# Tests used:
# Experiment in all cases: glycan array binding signal (z-score within array); higher = stronger binding
# Conditions in all cases: glycan notation: IUPAC condensed, linker removed
# [1] = molecular target: Fuc(a1-2)Gal(b1-3)GlcNAc(b1-3)Gal(b1-4)Glc
# Summary of the method: (§1)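 The Consortium for Functional Glycomics database supplied 3228 glycan arrays, of which those lacking an available protein sequence were dropped. The binding signal, a within-array Z-score, was averaged across arrays of the same protein sequence and across linkers. Negative scores can be read as non-binding.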
# [2] = molecular target: Fuc(a1-2)Gal(b1-4)GlcNAc(b1-3)Gal(b1-4)GlcNAc(b1-2)Man(a1-3)[Fuc(a1-2)Gal(b1-4)GlcNAc(b1-3)Gal(b1-4)GlcNAc(b1-2)Man(a1-6)]Man(b1-4)GlcNAc(b1-4)GlcNAc
# Summary of the method: as §1
# [3] = molecular target: Fuc(a1-2)Gal3S(b1-4)GlcNAc
# Summary of the method: as §1
# Fuc(a1-2)GlcNAc = molecular target: Fuc(a1-2)GlcNAc
# Summary of the method: as §1
# [4] = molecular target: Fuc(a1-2)[Gal(a1-3)]Gal(b1-4)GlcNAc(b1-3)GalNAc
# Summary of the method: as §1
# [5] = molecular target: Fuc(a1-2)[Gal(a1-3)]Gal(b1-4)GlcNAc(b1-3)[Fuc(a1-2)[Gal(a1-3)]Gal(b1-4)GlcNAc(b1-6)]GalNAc
# Summary of the method: as §1
# [6] = molecular target: Fuc(a1-2)[GalNAc(a1-3)]Gal(b1-3)GlcNAc(b1-6)GalNAc
# Summary of the method: as §1
# [7] = molecular target: Fuc(a1-2)[GalNAc(a1-3)]Gal(b1-4)[Fuc(a1-3)]GlcNAc
# Summary of the method: as §1
# [8] = molecular target: Fuc(a1-2)[GalNAc(b1-3)]Gal
# Summary of the method: as §1
# [9] = molecular target: Fuc(a1-3)[Gal3S(b1-4)]GlcNAc
# Summary of the method: as §1
# [10] = molecular target: Fuc(a1-3)[GalNAc(b1-4)]GlcNAc
# Summary of the method: as §1
# [11] = molecular target: Gal(a1-3)Gal(b1-4)[Fuc(a1-3)]GlcNAc(b1-2)Man(a1-3)[Gal(a1-3)Gal(b1-4)[Fuc(a1-3)]GlcNAc(b1-2)Man(a1-6)]Man(b1-4)GlcNAc(b1-4)GlcNAc
# Summary of the method: as §1
# Gal(a1-4)Gal(b1-4)Gal = molecular target: Gal(a1-4)Gal(b1-4)Gal
# Summary of the method: as §1
# Gal(b1-2)Gal = molecular target: Gal(b1-2)Gal
# Summary of the method: as §1
# Gal(b1-3)Gal = molecular target: Gal(b1-3)Gal
# Summary of the method: as §1
# Gal(b1-3)Gal(b1-4)GlcNAc = molecular target: Gal(b1-3)Gal(b1-4)GlcNAc
# Summary of the method: as §1
# Gal(b1-3)GalNAc = molecular target: Gal(b1-3)GalNAc
# Summary of the method: as §1
# Gal(b1-3)GalNAc(b1-3)Gal = molecular target: Gal(b1-3)GalNAc(b1-3)Gal
# Summary of the method: as §1
# [12] = molecular target: Gal(b1-3)GalNAc(b1-3)Gal(b1-4)Glc
# Summary of the method: as §1
# [13] = molecular target: Gal(b1-3)GalNAc(b1-4)Gal(b1-4)Glc
# Summary of the method: as §1
# [14] = molecular target: Gal(b1-3)GalNAc(b1-4)[Neu5Ac(a2-3)]Gal(b1-4)Glc
# Summary of the method: as §1
# [15] = molecular target: Gal(b1-3)[Neu5Ac(a2-6)]GalNAc
# Summary of the method: as §1
# [16] = molecular target: Gal(b1-4)GlcNAc(b1-2)Man(a1-6)[Man(a1-3)]Man(b1-4)GlcNAc(b1-4)GlcNAc
# Summary of the method: as §1
# [17] = molecular target: Gal(b1-4)GlcNAc(b1-3)Gal(b1-4)GlcNAc(b1-2)[Gal(b1-4)GlcNAc(b1-3)Gal(b1-4)GlcNAc(b1-6)]Man(a1-6)[Gal(b1-4)GlcNAc(b1-3)Gal(b1-4)GlcNAc(b1-2)Man(a1-3)]Man(b1-4)GlcNAc(b1-4)GlcNAc
# Summary of the method: as §1
# [18] = molecular target: Gal(b1-4)GlcNAc(b1-3)Gal(b1-4)GlcNAc(b1-2)[Gal(b1-4)GlcNAc(b1-3)Gal(b1-4)GlcNAc(b1-6)]Man(a1-6)[Gal(b1-4)GlcNAc(b1-3)Gal(b1-4)GlcNAc(b1-2)Man(a1-3)]Man(b1-4)GlcNAc(b1-4)[Fuc(a1-6)]GlcNAc
# Summary of the method: as §1
# [19] = molecular target: Gal(b1-4)GlcNAc(b1-3)Gal(b1-4)GlcNAc(b1-3)Gal(b1-4)GlcNAc(b1-2)[Gal(b1-4)GlcNAc(b1-3)Gal(b1-4)GlcNAc(b1-3)Gal(b1-4)GlcNAc(b1-6)]Man(a1-6)[Gal(b1-4)GlcNAc(b1-3)Gal(b1-4)GlcNAc(b1-3)Gal(b1-4)GlcNAc(b1-2)Man(a1-3)]Man(b1-4)GlcNAc(b1-4)[Fuc(a1-6)]GlcNAc
# Summary of the method: as §1
# [20] = molecular target: Gal(b1-4)GlcNAc(b1-3)Gal(b1-4)GlcNAc(b1-3)Gal(b1-4)GlcNAc(b1-3)Gal(b1-4)GlcNAc(b1-3)Gal(b1-4)GlcNAc(b1-3)Gal(b1-4)GlcNAc(b1-2)Man(a1-3)[Gal(b1-4)GlcNAc(b1-3)Gal(b1-4)GlcNAc(b1-3)Gal(b1-4)GlcNAc(b1-3)Gal(b1-4)GlcNAc(b1-3)Gal(b1-4)GlcNAc(b1-3)Gal(b1-4)GlcNAc(b1-2)Man(a1-6)]Man(b1-4)GlcNAc(b1-4)GlcNAc
# Summary of the method: as §1
# [21] = molecular target: Gal(b1-4)GlcNAc(b1-6)Gal(b1-4)GlcNAc
# Summary of the method: as §1
# [22] = molecular target: Gal(b1-4)GlcNAc(b1-6)[Gal(b1-3)]GalNAc
# Summary of the method: as §1
binder,measurement,setting,value
B1,glycan array binding signal (z-score),[1],-0.296
same,glycan array binding signal (z-score),[2],-0.277
same,glycan array binding signal (z-score),[3],-0.26
same,glycan array binding signal (z-score),Fuc(a1-2)GlcNAc,-0.542
same,glycan array binding signal (z-score),[4],-0.269
same,glycan array binding signal (z-score),[5],-0.281
same,glycan array binding signal (z-score),[6],-0.291
same,glycan array binding signal (z-score),[7],-0.283
same,glycan array binding signal (z-score),[8],-0.272
same,glycan array binding signal (z-score),[9],-0.341
same,glycan array binding signal (z-score),[10],-0.265
same,glycan array binding signal (z-score),[11],-0.174
same,glycan array binding signal (z-score),Gal(a1-4)Gal(b1-4)Gal,0.374
same,glycan array binding signal (z-score),Gal(b1-2)Gal,0.199
same,glycan array binding signal (z-score),Gal(b1-3)Gal,2.9
same,glycan array binding signal (z-score),Gal(b1-3)Gal(b1-4)GlcNAc,5
same,glycan array binding signal (z-score),Gal(b1-3)GalNAc,2.56
same,glycan array binding signal (z-score),Gal(b1-3)GalNAc(b1-3)Gal,2.91
same,glycan array binding signal (z-score),[12],1.31
same,glycan array binding signal (z-score),[13],8.65
same,glycan array binding signal (z-score),[14],2.27
same,glycan array binding signal (z-score),[15],5.06
same,glycan array binding signal (z-score),[16],-0.225
same,glycan array binding signal (z-score),[17],1.54
same,glycan array binding signal (z-score),[18],2.48
same,glycan array binding signal (z-score),[19],2.81
same,glycan array binding signal (z-score),[20],1.3
same,glycan array binding signal (z-score),[21],2.34
same,glycan array binding signal (z-score),[22],2.73
